# PolyA inhibitor = yeast polyadenylation inhibition; S. cerevisiae SKY197-pL101 polyadenylation reporter, beta-gal luminescence; efflux-impaired pdr1/pdr3 knockout yeast; score 100 = 6 SD above DMSO; 300,000 tested, 0.02% active; activity score, % at 12 µM;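 active = lowest replicate activity score at least 50, where 100 means six control SD above control mean; inconclusive = lowest score under 50 but half or more replicates reach 50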;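 note: yeast exposed to compound for 9 h at 30 °C; higher score means more reporter readthrough which indicates perturbed polyadenylation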
# ALR H2O2 inh = inhibitors of human sulfhydryl oxidase ALR; P55789; purified ALR, DTT oxidation, H2O2 HRP-luminol luminescence; inhibition, % (no concentration beside the values); 290,000 tested, 3.8% active;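 active = mean replicate inhibition above about 79%, with every replicate also reaching it, limit read from the data; inconclusive = only one of the two criteria met; inactive = mean below limit and not every replicate reaching it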
# M18AAP inhibitor = blocks P. falciparum M18 aspartyl aminopeptidase | recombinant PfM18AAP, H-Glu-NHMec fluorogenic cleavage | inhibition, % at 7.35 µM | 290,000 tested, 1.2% active | AID 1822;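 active = inhibition above the campaign mean inhibition over all tested compounds plus 3 SD, cut at about 28% in these data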
# IDE cell inh = cellular human IDE inhibition; HEK cells, FAbetaB cleavage, fluorescence polarization; AID 434962; inhibition, % at 5.59 µM; P14735; 320,000 tested, 0.41% active;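 active = percent inhibition above the average of all tested compounds plus 3 SD, set per screening campaign, cut at about 16% in these data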;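 note: IDE supplied by intact live HEK cells; FP after avidin binding of uncleaved biotin substrate so inhibition keeps polarization high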
# Target sequence (P14735 whole entry, looked up): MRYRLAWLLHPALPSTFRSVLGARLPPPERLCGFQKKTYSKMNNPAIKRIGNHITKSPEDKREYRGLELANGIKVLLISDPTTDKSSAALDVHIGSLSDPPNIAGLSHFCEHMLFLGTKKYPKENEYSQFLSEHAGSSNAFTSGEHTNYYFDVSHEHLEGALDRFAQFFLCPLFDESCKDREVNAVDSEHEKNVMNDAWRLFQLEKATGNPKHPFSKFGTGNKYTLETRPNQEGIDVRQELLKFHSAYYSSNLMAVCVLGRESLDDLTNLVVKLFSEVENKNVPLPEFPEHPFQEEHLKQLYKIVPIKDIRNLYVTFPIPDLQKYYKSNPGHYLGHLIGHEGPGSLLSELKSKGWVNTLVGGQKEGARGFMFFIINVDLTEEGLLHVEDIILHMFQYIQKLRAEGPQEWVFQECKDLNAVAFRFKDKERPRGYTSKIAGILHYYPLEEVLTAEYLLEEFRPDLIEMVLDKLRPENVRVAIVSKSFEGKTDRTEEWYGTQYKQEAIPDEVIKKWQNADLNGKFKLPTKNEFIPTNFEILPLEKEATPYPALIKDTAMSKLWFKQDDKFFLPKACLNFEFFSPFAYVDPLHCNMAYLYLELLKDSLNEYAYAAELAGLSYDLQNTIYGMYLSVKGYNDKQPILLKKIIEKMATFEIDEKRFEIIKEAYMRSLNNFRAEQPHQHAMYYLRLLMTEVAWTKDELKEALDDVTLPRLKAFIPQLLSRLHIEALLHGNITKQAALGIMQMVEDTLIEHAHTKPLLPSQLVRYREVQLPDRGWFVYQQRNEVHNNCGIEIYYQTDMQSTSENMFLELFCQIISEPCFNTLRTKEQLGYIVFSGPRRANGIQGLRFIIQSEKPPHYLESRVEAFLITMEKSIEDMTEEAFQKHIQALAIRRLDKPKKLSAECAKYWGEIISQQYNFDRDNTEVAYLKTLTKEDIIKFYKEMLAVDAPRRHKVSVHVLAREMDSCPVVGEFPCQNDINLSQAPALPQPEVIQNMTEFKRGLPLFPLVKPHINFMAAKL
# CaV13 ICDI inh = Primary screen for inhibitors of IQ motif and Ca2+-dependent inactivation inhibitor domain binding in CACNA1D, Förster resonance energy transfer in living cells, … | 340,000 tested, 0.098% active | inhibition, % at 12.3 µM | HEK cells, CFP/YFP FRET ICDI-IQ, plate reader, 10 min; percent FRET-ratio fall versus neutral wells;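 active = mean replicate inhibition of at least 30% and at least 1% of replicates passing that level; inconclusive = only one of the two criteria is met; inactive = neither criterion is met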
# IDE cell activ = activators of human insulin-degrading enzyme in cells. P14735. HEK cells, FAbeta-B cleavage, fluorescence polarization; 0% vehicle, 100% cell-free pure enzyme wells. activation, % at 5.96 µM. 340,000 tested, 0.073% active;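 active = activation above the mean of all tested compounds plus 3 SD, set per screening campaign, cut at about 17% in these data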
# Numbers stand for hits; 0 = inactive; ? = inconclusive; - = no result shown. Compounds with a hit are over-represented: about 4.1% of the library has one in this group of screens.
SMILES,PolyA inhibitor,ALR H2O2 inh,M18AAP inhibitor,IDE cell inh,CaV13 ICDI inh,IDE cell activ
O=C(Nc1nc2ccccc2s1)C1CCN(S(=O)(=O)c2cc([N+](=O)[O-])ccc2Cl)CC1,0,-,28,0,0,0
COc1cc(SC#N)ccc1N=Cc1c(C)[nH]n(-c2ccc(C)c(C)c2)c1=O,0,94,0,0,0,0
CCC(CC)C(=O)N1CCN(c2ccccc2)CC1,0,98,0,0,0,0
Cc1cc(C)cc(N(C(=O)CCC(=O)Nc2ccccn2)C(C(=O)NC(C)C)c2ccc(O)cc2)c1 (centres undefined),0,-,0,0,-,-
CCCCNC(=O)c1cc2c(-c3ccc(Cl)cc3)nn(C)c2s1,0,0,0,0,0,0
c1ccc(CC2CCN(c3nnnn3-c3ccccc3)CC2)cc1,0,0,0,0,0,0
Cc1ccc(-n2c(Cc3ccccc3)n[nH]c2=S)cc1,0,92,0,0,0,0
Cc1ccc(SC(CC(=O)c2ccc(F)cc2)C(=O)O)cc1 (centres undefined),0,-,0,0,0,0
COCCCNC(=O)C(=O)NC1CCCCC1C (centres undefined),0,0,0,0,0,0
Oc1ccc(NCc2cccs2)cc1,0,96,0,0,0,0
COC(=O)[C@]12C[C@H](CC(=O)N3CCN(C(=O)c4ccco4)CC3)C(=O)N(Cc3ccc4c(c3)OCO4)C1=C[C@H](C(C)(C)C)O[C@@H]2C,-,-,-,-,0,-
Cc1ccc(S(=O)(=O)/N=C2\C=C(NS(=O)(=O)c3ccccc3)C(=O)c3ccccc32)c(C)c1,-,-,-,-,0,0
COc1ccc2ccccc2c1/C=N/NC(=O)c1cccc(Br)c1,0,0,0,0,0,0
COc1ccc(S(=O)(=O)Cc2ccc(C(=O)N3CCN(c4cccc(C)c4)C(C)C3)o2)cc1 (centres undefined),0,93.5,0,0,0,0
CC(C)(C)OC(=O)N1CCc2onc(-c3ccc(-n4cc(C5=CCCCC5)nn4)cc3)c2C1=O,-,-,-,-,0,-
O=C(NCc1ccccc1)C1CCCN(S(=O)(=O)c2cccc3nsnc23)C1 (centres undefined),0,0,0,0,0,0
Cc1ccc(Nc2cc(C)c3ccc(O)cc3n2)cc1C,0,88,0,0,0,0
CCSc1nnc(NC(=O)CSc2nnc(CNC(=O)c3cc(OC)c(OC)c(OC)c3)o2)s1,0,0,0,0,0,0
CSc1sccc1/C=N/O,0,0,0,0,0,0
CC(C)NC(=O)/C(C#N)=C/c1ccc(N(C)C)o1,0,98.4,0,0,0,0
Cn1c(=O)[nH]c(=O)c2c1nc(Br)n2C/C=N/Nc1ccccc1,0,100,0,0,0,0
COc1ccc(S(=O)(=O)Cc2ccc(C(=O)N3CCN(C4CCCCC4)CC3)o2)cc1,0,91.7,0,0,-,0
COC(=O)c1ccc2c(=O)n(CCN3CCOCC3)c(SCC(=O)Nc3ccc(OC)cc3OC)nc2c1,0,0,0,0,0,0
COc1cc2[nH]c(=S)nc(NCc3ccccn3)c2cc1OC,-,-,0,-,0,0
COc1ccc(NC(=O)CSc2nc3c(sc4ccccc43)c(=O)n2CCCN2CCCC2)cc1,0,99.0,0,0,-,0
SMILES,PolyA inhibitor,ALR H2O2 inh,M18AAP inhibitor,IDE cell inh,CaV13 ICDI inh,IDE cell activ
CC(C)(C)c1ccc(C(=O)NC(=S)N2CCCC2)cc1,0,0,0,0,-,0
CC(C)(C)c1ccc(C(=O)NC(=S)Nn2cnnc2)cc1,0,0,55.3,0,0,0
COc1ccc(N2CCN(C(=O)CNC(=O)Cc3ccccc3)CC2)cc1,0,78.8,0,0,0,0
N#Cc1ccsc1NC(=O)CSc1ncnc2ccccc12,0,98,0,0,-,0
COc1cc(/C=N/n2c(-c3n[nH]c4c3CCC4)n[nH]c2=S)cc(OC)c1O,0,95.2,0,0,0,0
CCOC(=O)[C@H](CCc1ccccc1)N[C@@H](C)C(=O)N1Cc2ccccc2C[C@H]1C(=O)O,0,0,-,0,0,0
O=C(NCCc1ccccc1)c1ccc(CS(=O)(=O)Cc2ccc(F)cc2)o1,0,0,0,0,0,0
CCCCC1Cc2[nH][nH]c(=O)c2C(c2ccc(F)cc2)O1 (centres undefined),-,-,-,-,0,-
O=C(Nc1ccccc1)Nc1cccc(Cl)c1Cl,0,-,0,0,0,0
COC(=O)c1cc(OC)nc(OC)c1,0,-,0,0,0,0
CC1CN(CC(=O)Nc2ccc([N+](=O)[O-])cc2Br)CC(C)O1 (centres undefined),0,0,0,0,0,0
CC1(C)CC2(CC(c3ccc(F)cc3)c3ccc(O)cc3O2)NC(=S)N1 (centres undefined),0,0,0,0,0,0
CCOC(=O)C1CCN(C(=O)C2CCN(C(=O)c3ccc([N+](=O)[O-])cc3)CC2)CC1,0,0,0,0,-,0
COc1ccc(C(=O)CSc2nnc(CNC(=O)c3ccc(OC)c(OC)c3)n2C)cc1,0,0,0,0,-,0
O=c1nc2n(c3sc4c(c13)CCCC4)C(CBr)CS2 (centres undefined),?,86,0,0,-,0
Cc1[nH]c2ccccc2c1N=Nc1ccccc1F,0,99,0,0,0,0
S=c1[nH]nc(COc2ccccc2)n1/N=C/C=C/c1ccco1,0,97.2,0,0,0,-
COc1ccc(S(=O)(=O)Cc2ccc(C(=O)N3CCc4ccccc4C3)o2)cc1,0,96.7,0,0,0,0
FC(F)C(F)(F)C1=CC(c2cccs2)=NCCN1,0,0,0,0,0,0
O=C(OCn1ncc(Cl)c(Cl)c1=O)c1cccc(C(F)(F)F)c1,0,97.1,0,0,-,0
CCCCNC(=O)c1onc(CCl)c1C(=O)OC,0,97,0,0,0,0
CCCOC(=O)Nc1ccc(N2CCCCC2)cc1,0,97.1,0,0,0,0
CCOC(=O)c1ccccc1NC(=O)c1ccc2c(SCC(=O)O)c3c(nc2c1)CCCC3,0,0,0,0,0,0
O=C(O)/C=C/C(=O)Nc1ccc(Cc2ccc(NC(=O)/C=C/C(=O)O)cc2)cc1,0,99.2,0,0,0,0
Nc1ccc(C(=O)OCC(=O)Nc2ccc([N+](=O)[O-])cc2C(F)(F)F)cc1,0,0,0,0,0,0
SMILES,PolyA inhibitor,ALR H2O2 inh,M18AAP inhibitor,IDE cell inh,CaV13 ICDI inh,IDE cell activ
COc1ccc(OC)c(C(=O)/C=C/c2cccnc2)c1,0,0,0,0,0,0
CCn1nnnc1-c1ccc(OC)c(S(=O)(=O)Nc2ccccc2OC)c1,-,-,-,-,0,-
Cc1cc(N2CCOCC2)nc2ccc(NC(=S)NC(C)C)cc12,0,92.7,0,0,0,0
COc1ccc(N/C=C(/C(C)=O)c2ccccc2)cc1,0,84,0,0,0,0
N#Cc1ccc(OCC(=O)Nc2ccc(S(=O)(=O)N3CCOCC3)cc2)cc1,-,-,-,0,-,0
Nc1ccc2nc(CCCCCCc3nc4ccc(N)cc4[nH]3)[nH]c2c1,-,0,0,0,0,0
Cn1c(=O)c2c(ncn2CC(=O)OCCCC(=O)c2ccc(Br)cc2)n(C)c1=O,-,0,-,0,0,0
